Assay results reported in article PMC4552634, “A New Set of Chemical Starting Points with Plasmodium falciparum Transmission-Blocking Potential for Antimalarial Drug Discovery” (PLoS ONE, 2015).
About 3,200 (25%) of roughly 13,000 compounds showed an effect of 50% or more. This is one part of the list.

System: P. falciparum stage V gametocytes
Parameters: BacTiter-Glo ATP luminescence viability of purified stage V gametocytes in 384-well plates, per cent inhibition versus DMSO
Details: 48 h, 5 µM; inhibitor

First: Nc1nc(N)c2c(Cc3ccc(Br)cc3)cccc2n1 [TCMDC-137800]
Second: Nc1nc(N)c2c(Oc3cccc(Cl)c3)cccc2n1 [TCMDC-137741]
The “% Inhibition” value of the first is higher: 14.7% for the first, -2.704% for the second.

Compared with `CCOC(=O)C(C(C)=O)C(c1ccccc1)C(C(C)=O)C(=O)OCC` (stereo not shown) [TCMDC-125515], `CCOC(=O)Cn1ccc2c(NCc3ccccc3)nc(C)nc21` [TCMDC-137249] is lower in “% Inhibition” value: 28.08% for the first, 9.107% for the second.

Going from `CC1CCCC(NC(=O)CCOc2ccccc2)C1` (stereo not shown) [TCMDC-139363] to `COc1cccc(C(=O)NCCOc2ccccc2)c1Oc1ccccc1` [TCMDC-141238], the “% Inhibition” value falls from 13.69% to 4.712%.

Compared with `CCOC(=O)c1ccc(NC(=O)N(Cc2ccc(-c3cccc(CN4CCNCC4)c3)cc2)C2CCN(Cc3ccccc3)CC2)cc1` [TCMDC-139636], `CCOC(=O)c1ccc(NC(=O)N(Cc2ccc(-c3ccc(CN4CCNCC4)cc3)cc2)C2CCN(Cc3ccccc3)CC2)cc1` [TCMDC-139651] is lower in “% Inhibition” value: 111.5% for the first, 101.9% for the second.

First: CCOC(=O)c1ccc(NC(=O)N(Cc2ccc(-c3ccc(CN4CCNCC4)cc3)cc2)Cc2cccnc2)cc1 [TCMDC-139650]
Second: CN1CCCN(Cc2ccc(-c3ccc(NC(=O)c4ccc(C#N)cc4)cc3)cc2)CC1 [TCMDC-132588]
The “% Inhibition” value of the first is higher: 18.76% for the first, 15.04% for the second.

Compared with `CC(C)Cc1nc(N)nc(N)c1-c1ccc(Cl)cc1` [TCMDC-137932], `CCOc1cc(Cc2cnc(N)nc2N)ccc1OC` [TCMDC-137931] is higher in “% Inhibition” value: 19.17% for the first, 24.72% for the second.

First: Cn1nc(C(F)(F)F)c(-c2ccc(F)cc2)c1NC(=O)Nc1ccc(F)cc1F [TCMDC-123774]
Second: Cn1nc(C(F)(F)F)c(-c2ccc(Br)cc2)c1NC(=O)Nc1ccc(F)cc1F [TCMDC-124576]
The “% Inhibition” value of the first is higher: 47.06% for the first, 44.22% for the second.

First: O=C(Nc1ccccc1)Nc1ccc(-n2ccc(C(F)(F)F)n2)cc1 [TCMDC-123480]
Second: Cn1nc(C(F)(F)F)c(-c2ccc(F)cc2)c1NC(=O)Nc1ccc(F)cc1 [TCMDC-124506]
The “% Inhibition” value of the first is lower: -19.16% for the first, 65.51% for the second.

Going from `CN1CCN=C1c1ccc(NC(=O)Nc2ccc(C3=NCCN3C)cc2)cc1` [TCMDC-137204] to `CC(C)NCc1ccc(-c2ccc(NC(=O)c3cccc(C#N)c3)cc2)cc1` [TCMDC-132595], the “% Inhibition” value rises from 15.96% to 51.63%.

Going from `O=C(Nc1ccccc1C(F)(F)F)Nc1nn(Cc2c(F)cccc2Cl)cc1Br` [TCMDC-124365] to `Cn1nc(C(F)(F)F)c(-c2ccc(Br)cc2)c1NC(=O)Cc1ccccc1F` [TCMDC-123792], the “% Inhibition” value rises from -20.4% to 91.27%.

First: COc1ccc(-c2c(C(F)(F)F)nn(C)c2NC(=O)Nc2ccc(F)cc2F)cc1 [TCMDC-123775]
Second: COc1ccc(NC(=O)Nc2cccc(-c3cccc(-c4nc5ccc(F)cc5[nH]4)c3)c2)cc1 [TCMDC-133249]
The “% Inhibition” value of the first is higher: 71.46% for the first, -8.23% for the second.

Going from `OC(CN1CCN(c2cccc(Cl)c2)CC1)C(c1ccccc1)c1ccccc1` (stereo not shown) [TCMDC-123456] to `CC(C)NCc1ccc(-c2cccc(NC(=O)c3ccc(Cl)cc3)c2)cc1` [TCMDC-132629], the “% Inhibition” value falls from 0.2376% to -59.93%.

Compared with `COc1cccc2cc(C(=O)N[C@@H](CC(C)C)C(=O)N[C@H](C=NN3CCCC3=O)Cc3ccccc3)oc12` [TCMDC-136091], `CC(C)NCc1cccc(-c2ccc(NC(=O)c3ccc(F)cc3)cc2)c1` [TCMDC-132666] is lower in “% Inhibition” value: 20.05% for the first, -42.89% for the second.

Compared with `CC(c1cccc(Nc2nccc(-c3c(-c4cccc(NC(=O)c5c(F)cccc5F)c4)nn4ncccc34)n2)c1)S(C)(=O)=O` (stereo not shown) [TCMDC-135696], `CC(C)NCc1cccc(-c2cccc(NC(=O)c3cccc(C#N)c3)c2)c1` [TCMDC-132662] is higher in “% Inhibition” value: -68.26% for the first, 13.1% for the second.

Compared with `CCCCCN1CCCC1CNS(=O)(=O)c1ccc(C(=O)Nc2cccc(C(F)(F)F)c2)cc1` (stereo not shown) [TCMDC-133688], `CC(C)NCc1ccc(-c2cccc(NC(=O)c3ccc(F)cc3)c2)cc1` [TCMDC-132635] is higher in “% Inhibition” value: -7.266% for the first, 20.54% for the second.

Compared with `CN1CCc2cc(CN3CC4(C)CC3CC(C)(C)C4)c(O)cc2C(c2ccccc2)C1` (stereo not shown) [TCMDC-131903], `Cc1cc(C2CCCCN2C)ccc1-c1ccc(C(=O)N2CCc3cc4c(cc32)C2(CCN(C)CC2)CO4)cc1` (stereo not shown) [TCMDC-139081] is higher in “% Inhibition” value: -50.67% for the first, 76.58% for the second.

First: CC(C)NCc1ccc(-c2cccc(NC(=O)c3cccc(C#N)c3)c2)cc1 [TCMDC-132649]
Second: CC(C)NCc1cccc(-c2ccc(NC(=O)c3cccc(C#N)c3)cc2)c1 [TCMDC-132672]
The “% Inhibition” value of the first is higher: 48.87% for the first, -57.78% for the second.

Compared with `CC(C)NCc1ccc(-c2ccc(NC(=O)c3ccc(C#N)cc3)cc2)cc1` [TCMDC-132589], `CC(C)NCc1cccc(-c2ccc(NC(=O)c3ccc(C#N)cc3)cc2)c1` [TCMDC-132669] is lower in “% Inhibition” value: 83.96% for the first, -2.892% for the second.

Going from `CC(C)NCc1cccc(-c2cccc(NC(=O)c3ccc(C#N)cc3)c2)c1` [TCMDC-132656] to `CC(C)NCc1ccc(-c2cccc(NC(=O)c3ccc(C#N)cc3)c2)cc1` [TCMDC-132638], the “% Inhibition” value falls from 89.01% to 83.96%.

Compared with `Nc1ncc(-c2cn[nH]c2)cc1-c1nc2ccc(Cl)cc2[nH]1` [TCMDC-133560], `Cn1nccc1C(=O)NCCNCc1ccc(-c2cccc(-c3nc4cc(F)ccc4[nH]3)c2)cc1.O=C(O)C(F)(F)F` [TCMDC-133016] is lower in “% Inhibition” value: -7.229% for the first, -24.65% for the second.

First: C=CCc1cc(Cc2cnc(N)nc2N)cc(CCC)c1OC [TCMDC-138039]
Second: COc1ccc2nccc([C@@H](O)CN3CCC(NC/C=C/c4cccnc4)CC3)c2c1 [TCMDC-140747]
The “% Inhibition” value of the first is higher: 23.16% for the first, -1.69% for the second.

Going from `O=C(O)c1ccc(-c2cnc3ccc(NC4CCC(O)CC4)nn23)cc1` (stereo not shown) [TCMDC-136692] to `COc1cc2c(cc1N1CC(C)NC(C)C1)N(C(=O)c1ccc(-c3ccc(-c4ncc[nH]4)cc3C)cc1)CC2` (stereo not shown) [TCMDC-141160], the “% Inhibition” value rises from 8.489% to 13.02%.

Going from `Cc1c(C)n(C2CCCC2)c2ncnc(OC3CCN(CC(=O)NC4CC4)CC3)c12` [TCMDC-133310] to `Cc1cc(-c2ncc[nH]2)ccc1-c1ccc(C(=O)N2CCc3cc4c(cc32)C2(CCN(C)CC2)CO4)cc1` [TCMDC-139079], the “% Inhibition” value falls from -5.87% to -8.812%.
